Values joined by “and” are separate entries in the source; they are usually repeats but may differ in a detail not shown here. Equal values may be shown once. A number with no mark means an inactive call.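 How the source made its calls: active means z-score of at least 1.8 in each of two replicates, scored against plate mean and spread of sample wells; inactive means the rest.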

Z-score data for eight molecules are collected here from PubChem BioAssay.

This assay is described as follows: galactose survival enhancers in mitochondrial complex I cybrids – cell-based, galactose medium, ATP luminescence, primary screen (AID 1645843).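 Further: positive z means more ATP and so rescue of galactose-driven cybrid death.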 Conditions: complex I mutant cybrid cells, 72 h, hits give high values.
As for `O=c1c(-c2ccc(O)cc2)coc2cc(O)ccc12`, the z-score was 0.775 and 0.485.
As for `C[C@@]12C(=O)OC(=O)[C@]1(C)[C@H]1CC[C@@H]2O1`, the z-score was -0.755.
Regarding `CCCC(=O)Nc1ncnc2c1ncn2[C@@H]1O[C@@H]2COP(=O)(O)O[C@H]2[C@H]1OC(=O)CCC`, the z-score is 0.335.
`CCN1CCCC1CNC(=O)c1cc(S(N)(=O)=O)ccc1OC` (stereo not drawn): the z-score is 0.32 and 0.4 and 0.185.
As to `CCOC(=O)C1=C(O)C(=O)N(Cc2ccccc2)C1`, the z-score was 0.685 and -0.055.
Consider `O=C(O)c1cc([N+](=O)[O-])ccc1NCCCc1ccccc1`, for which the z-score was 0.305 and -0.425.
To `CC(CCc1ccc(O)cc1)NCCc1ccc(O)c(O)c1` (stereo not drawn) belongs -1.02 and -0.96 and -2.02; to `NC(=O)c1cccc(N)c1`, 0.345 and 1.35.
